System: Vero E6 infected with SARS-CoV-2
Test: inhibition of SARS-CoV-2 cytopathic effect; higher = more antiviral protection, active = above 15
Settings: 48 h

Measured: inhibition of SARS-CoV-2 cytopathic effect

C[N+](C)(C)CC#CCN1CCCC1=O [oxotremorine-M]
inactive: 1 nM -3.6% | 8.33 nM -0.15% | 100 nM 2.23% | 833.33 nM -2.21% | 10000 nM 0.38%

CC(CCc1ccc(O)cc1)NCCc1ccc(O)c(O)c1 (stereo not given) [dobutamine]
inactive: 1 nM -0.38% | 8.33 nM -2.55% | 100 nM -1.12% | 833.33 nM -2.15% | 10000 nM -0.94%

C[C@]12CC[C@@H]3c4ccc(O)cc4CC[C@H]3[C@@H]1C[C@@H](O)[C@@H]2O [estriol]
inactive: 1 nM 2.04% | 8.33 nM 1.38% | 100 nM -1.95% | 833.33 nM -1.63% | 10000 nM -0.19%

COc1cc(/C=C/C(N)=O)cc(OC)c1OC [cintriamide]
inactive: 1 nM -2.6% | 8.33 nM 1.17% | 100 nM -4.56% | 833.33 nM 2.97% | 10000 nM 2.84%

CC(C(=O)O)c1ccc2c(c1)[nH]c1ccc(Cl)cc12 (stereo not given) [carprofen]
inactive: 1 nM 4.44% | 8.33 nM 2.85% | 100 nM -6.45% | 833.33 nM 4.46% | 10000 nM 3.76%

Cn1ccnc1S [methimazole]
inactive: 1 nM 0.07% | 8.33 nM 2.09% | 100 nM 0.26% | 833.33 nM 0.56% | 10000 nM 0.22%

c1cc(-c2cnn3cc(-c4ccc(OCCN5CCCCC5)cc4)cnc23)ccn1 [dorsomorphin]
inactive: 1 nM -2.38% | 8.33 nM -0.08% | 100 nM 2.59% | 833.33 nM -0.64% | 10000 nM -2.57%

CC(C)(C)C(=O)NCCCC(=O)O [pivagabine]
inactive: 1 nM 0.01% | 8.33 nM -1.15% | 100 nM -1.01% | 833.33 nM 0.86% | 10000 nM -0.03%

O=C(Nc1cccnn1)N1CCC(=Cc2cccc(Oc3ccc(C(F)(F)F)cn3)c2)CC1
inactive: 1 nM 0.89% | 8.33 nM 1.24% | 100 nM -0.76% | 833.33 nM -0.98% | 10000 nM -3.19%

CC(C)[C@H](O)C(=O)N[C@@H](C)C(=O)N[C@@H]1C(=O)N(C)CCc2ccccc21 [semagacestat]
inactive: 1 nM -0.47% | 8.33 nM 3.54% | 100 nM -1.88% | 833.33 nM -1.76% | 10000 nM -3.08%

O=C(O)C1CSCN1 (stereo not given) [timonacic]
inactive: 1 nM -2.35% | 8.33 nM -1.08% | 100 nM 3.52% | 833.33 nM 10.6% | 10000 nM 4.51%

N#C/C(=C\c1cccn1S(=O)(=O)c1cccc([N+](=O)[O-])c1)S(=O)(=O)c1ccc(F)cc1
inactive: 1 nM -0.59% | 8.33 nM -0.34% | 100 nM -0.6% | 833.33 nM -2% | 10000 nM -0.73%

O=C(Nc1ccccc1F)N[C@H]1N=C(c2ccccc2)c2ccccc2NC1=O
inactive: 1 nM 0.66% | 8.33 nM 0.41% | 100 nM -0.15% | 833.33 nM -1.67% | 10000 nM -0.49%

CC(C)NC(=O)c1ccc(C#Cc2ccncc2)cn1
inactive: 1 nM -1% | 8.33 nM 1.41% | 100 nM 2.79% | 833.33 nM 1.58% | 10000 nM 13.2%

c1ccc2c(c1)Sc1ccccc1N2C[C@H]1CN2CCC1CC2 [levomequitazine]
inactive: 1 nM -10.3% | 8.33 nM -6.41% | 100 nM -8.62% | 833.33 nM -7.33% | 10000 nM -13.9%

COc1cc(NS(=O)(=O)c2ccc(N)cc2)nc(OC)n1 [sulphadimethoxine]
inactive: 1 nM -0.84% | 8.33 nM -2.06% | 100 nM 2.74% | 833.33 nM -1.94% | 10000 nM -0.74%

Cc1ccc(/C=N/NC(=O)c2ccccc2Oc2ccccc2)o1
inactive: 1 nM -1.75% | 8.33 nM -0.44% | 100 nM -0.55% | 833.33 nM 0.13% | 10000 nM 0.97%

C#Cc1cccc(Nc2ncnc3cc(OCCOC)c(OCCOC)cc23)c1 [erlotinib]
inactive: 1 nM -0.8% | 8.33 nM -0.26% | 100 nM -1.96% | 833.33 nM -4.63% | 10000 nM -14.6%

Nc1cc(C(F)(F)F)c(-c2cc(N3CCOCC3)nc(N3CCOCC3)n2)cn1 [buparlisib]
inactive: 1 nM 2.05% | 8.33 nM 0.38% | 100 nM -0.73% | 833.33 nM -3.58% | 10000 nM -12.6%

Cc1cc(/C=C2\SC(=O)N(c3ccccc3)C2=O)c(C)n1-c1cccnc1
inactive: 1 nM 2.97% | 8.33 nM -0.28% | 100 nM 1.31% | 833.33 nM 1.52% | 10000 nM 2.29%

O=C(O)[C@@H]1C[C@@H](C2CCCCC2)CN1C(=O)CP(=O)(O)CCCCc1ccccc1 [fosinoprilat]
inactive: 1 nM -0.23% | 8.33 nM -5.78% | 100 nM -5.83% | 833.33 nM 0.83% | 10000 nM 6.8%

C#Cc1cccc(Nc2ncnc3cc(OC)c(OCCCCCCC(=O)NO)cc23)c1
inactive: 1 nM 1.1% | 8.33 nM 5.38% | 100 nM -0.94% | 833.33 nM -6.89% | 10000 nM -28%

Cc1ccc(Cl)c(Nc2ccccc2C(=O)O)c1Cl [meclofenamic-acid]
inactive: 1 nM -0.6% | 8.33 nM 1.04% | 100 nM -1.96% | 833.33 nM 0.39% | 10000 nM -1.58%

COc1ccc2c3c1O[C@H]1C[C@@H](O)C=C[C@@]31CCN(C)C2 [galantamine]
inactive: 1 nM 0.63% | 8.33 nM 3.15% | 100 nM 2.16% | 833.33 nM 2.11% | 10000 nM 0.3%

c1ccc2cc(C3=NCCN3)ncc2c1
inactive: 1 nM 1.6% | 8.33 nM 1.22% | 100 nM 2.06% | 833.33 nM -0.28% | 10000 nM 1.35%

C/C(=C(\CCOP(=O)(O)O)SC(=O)c1ccccc1)N(C=O)Cc1cnc(C)nc1N [benfotiamine]
inactive: 1 nM 0.45% | 8.33 nM 2.17% | 100 nM 2.51% | 833.33 nM 1.61% | 10000 nM 0.69%

CN[C@@H](C)CCC=C(C)C [isometheptene-mucate]
inactive: 1 nM -0.09% | 8.33 nM 2.18% | 100 nM 0.64% | 833.33 nM -1.17% | 10000 nM -0.16%

N#Cc1ccc(COC[C@H]2O[C@@H](n3c(NCc4ccc(Cl)c(Cl)c4)nc4c(N)ncnc43)[C@H](O)[C@@H]2O)cc1
inactive: 1 nM 2.98% | 8.33 nM -0.66% | 100 nM -1.89% | 833.33 nM -0.44% | 10000 nM -3.34%

Cc1csc(NC(=O)CSc2ccc(-c3ccccc3)nn2)n1
inactive: 1 nM 6.45% | 8.33 nM -1.88% | 100 nM -1.71% | 833.33 nM -1.48% | 10000 nM 12.2%

CC(C)[C@@H](CS(=O)(=O)C(C)C)N1C(=O)[C@@](C)(CC(=O)O)C[C@H](c2cccc(Cl)c2)[C@H]1c1ccc(Cl)cc1
inactive: 1 nM 2.3% | 8.33 nM 3.7% | 100 nM 3.54% | 833.33 nM 4.65% | 10000 nM 4.3%

CCC(CC)(CC(=O)Nc1cccc(/C=C/c2nc(C3CCC3)cs2)c1)C(=O)O [cinalukast]
inactive: 1 nM -1.61% | 8.33 nM 0.18% | 100 nM 0.24% | 833.33 nM 0.4% | 10000 nM 1.8%

COc1ccc2[nH]c([S+]([O-])Cc3ncc(C)c(OC)c3C)nc2n1 (stereo not given) [tenatoprazole]
inactive: 1 nM -9.92% | 8.33 nM -12.8% | 100 nM -7.87% | 833.33 nM -11.3% | 10000 nM 2.26%

NS(=O)(=O)c1ccc(NC(=O)Nc2ccc(F)cc2)cc1
inactive: 1 nM 1% | 8.33 nM -1.24% | 100 nM 0.78% | 833.33 nM -1.65% | 10000 nM -0.78%

C[C@@H](O)[C@H](N)C(=O)N1CCC[C@H]1C(=O)N1CCC[C@H]1C(=O)N[C@H](C(N)=O)[C@@H](C)O [rapastinel]
inactive: 1 nM -2.84% | 8.33 nM -5.74% | 100 nM 0.55% | 833.33 nM -1.01% | 10000 nM -0.06%

O=C(c1cc2ccccc2o1)N1CCN(Cc2ccccc2)CC1 [befuraline]
inactive: 1 nM -1.29% | 8.33 nM 1.94% | 100 nM 3.17% | 833.33 nM 0.64% | 10000 nM -2.11%

Nc1n[nH]c2nc3ccccc3nc12 [CDK1-5-inhibitor]
inactive: 1 nM 0.56% | 8.33 nM 0.41% | 100 nM 0.84% | 833.33 nM 0.94% | 10000 nM -3.33%

CC(C)(C)NC(=O)N[C@H](C(=O)N1C[C@H]2[C@@H]([C@H]1C(=O)NC(CC1CCC1)C(=O)C(N)=O)C2(C)C)C(C)(C)C (stereo not given in full) [boceprevir]
inactive: 1 nM 0.88% | 8.33 nM -0.31% | 100 nM -1.61% | 833.33 nM -1.89% | 10000 nM 1.17%

N=C(N)NCCN1CCCCCCC1 [guanethidine]
inactive: 1 nM 1.98% | 8.33 nM 0.59% | 100 nM 4.01% | 833.33 nM 2.31% | 10000 nM 0.3%

O=C1NCCN1CCN1CCC(c2cn(-c3ccc(F)cc3)c3ccc(Cl)cc23)CC1 [sertindole]
inactive: 1 nM -2.53% | 8.33 nM -4.63% | 100 nM -2.36% | 833.33 nM -5.98% | 10000 nM -11.3%

CC1C(=O)OC2C(O)C34C5CC(C(C)(C)C)C36C(OC(=O)C6O)OC4(C(=O)O5)C12O (stereo not given) [ginkgolide-B]
inactive: 1 nM 1.36% | 8.33 nM 0.56% | 100 nM -1.98% | 833.33 nM 2.69% | 10000 nM 0.1%

COc1ccc2ccc(=O)oc2c1CC=C(C)C [osthol]
inactive: 1 nM 2.39% | 8.33 nM 6.22% | 100 nM 1.91% | 833.33 nM 3.87% | 10000 nM 2.49%
